Source: PubChem BioAssay (National Center for Advancing Translational Sciences (NCATS))
D3 antag: qHTS of D3 Dopamine Receptor Antagonist: qHTS; D(3) dopamine receptor (Homo sapiens), P35462; D3R cells, DiscoveRx beta-arrestin luminescence, antagonist mode; hits give low values; max response, negative = inhibition, %; 360,000 tested, 2.5% active; AID 652054, 2013; in the data active means max response below about -50%; inconclusive means no clear call, values can overlap the other calls; further: on the % scale 0 is the no-effect control and ±100 the full control effect
Target sequence (P35462 whole entry, looked up): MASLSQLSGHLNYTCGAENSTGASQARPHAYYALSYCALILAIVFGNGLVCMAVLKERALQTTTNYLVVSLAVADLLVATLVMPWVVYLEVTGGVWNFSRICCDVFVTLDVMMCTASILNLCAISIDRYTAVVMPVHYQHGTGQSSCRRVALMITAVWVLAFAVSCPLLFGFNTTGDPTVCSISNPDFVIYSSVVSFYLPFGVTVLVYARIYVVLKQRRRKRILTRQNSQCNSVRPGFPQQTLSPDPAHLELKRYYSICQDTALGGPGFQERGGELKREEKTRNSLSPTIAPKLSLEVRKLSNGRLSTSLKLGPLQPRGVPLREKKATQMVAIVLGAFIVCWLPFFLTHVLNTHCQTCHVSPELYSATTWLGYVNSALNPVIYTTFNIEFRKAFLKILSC
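Cells plated overnight at 1500 cells/well, then exposed to library compounds with dopamine controls for 90 minutes at 37 degrees C. DiscoveRx reagent added for 30–60 minutes at room temperature; luminescence read, quantitative HTS format.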
DRD3 agonist: qHTS of D3 Dopamine Receptor Agonist: qHTS. D(3) dopamine receptor (Homo sapiens), P35462. D3R DiscoveRx beta-arrestin cells, luminescence, 90 min. max activation, %. 410,000 tested, 0.58% active; in the data active means max activation above about 30%; further: 0% is about no effect
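Cells at 1500/well, incubated overnight, then treated with pinned compounds (dopamine as control) for 90 min at 37 degrees C. DiscoveRx reagent added for 30 - 60 minutes at room temperature; luminescence read.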
ClpP mod: qHTS Assay for Activators of ClpP | ATP-dependent Clp protease proteolytic subunit (Bacillus subtilis (strain 168)), P80244 | purified B. subtilis ClpP, FRET peptide cleavage, 20 min | Potency, µM (top dose mostly 57.5 µM), without a hit: top-dose activity change, negative = active | 340,000 tested, 1.9% active | AID 651965, 2013; active means well fitted falling curve with a large enough effect; inconclusive means small, poorly fitted or top-dose-only effect; inactive means no such curve, though single readings can be large or run the other way; further: potency means the concentration at half of the fitted maximal effect; the source files actives as falling curves though it sought activators and does not explain the sign; nearly all actives have a fitted effect of over 65% in size
Target sequence (P80244 whole entry, looked up): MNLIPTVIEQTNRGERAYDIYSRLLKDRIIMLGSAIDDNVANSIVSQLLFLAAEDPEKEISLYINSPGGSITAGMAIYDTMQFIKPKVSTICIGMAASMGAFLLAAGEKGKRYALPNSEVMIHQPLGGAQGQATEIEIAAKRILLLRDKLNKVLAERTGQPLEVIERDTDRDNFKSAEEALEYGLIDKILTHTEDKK
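ClpP 10 microg/mL final, pH 8 Tris/KCl buffer with BSA, glycerol, Tween-20; compound pinned in; FRET-FV substrate; RT 20 min; Ex320/Em430; ΔFRET vs ADEP 5.8 microM, DMSO, no enzyme.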
IL1B secr inh: qHTS for Inhibitors of Inflammasome Signaling: IL-1-beta AlphaLISA Primary Screen; 360,000 tested, 4.7% active; THP-1 LPS/ATP IL-1B secretion, AlphaLISA, 16 h; hits give low values; activity change, % at 57.5 µM; in the data active means activity change below about -50%; inconclusive means mostly about -30% to -49%; further: on the % scale 0 is the no-effect control and ±100 the full control effect
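THP-1 cells pretreated 1 hr with compounds (up to 57.5 uM final), then stimulated with LPS (250 ng/mL final) plus ATP (1.25 mM final); secreted IL-1B measured by AlphaLISA after 16 hr, decreased signal indicating inhibition.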
TDP1 cell CPT: qHTS for Inhibitors of human tyrosyl-DNA phosphodiesterase 1 (TDP1): qHTS in cells in presence of CPT | chicken DT40 Tdp1-/-;hTDP1 cells + 20 nM CPT, ATP luminescence, 48 h | Potency, µM (highest dose often 46.2 µM), without a hit: top-dose activity change, negative = growth inhibition, hits mostly inhibitors | 420,000 tested, 12% active; further: potency means the concentration at half of the fitted maximal effect; on the % scale 0 is the no-effect control and ±100 the full control effect; nearly all actives have a fitted effect of over 55% in size
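Chicken DT40 Tdp1-/- cells stably complemented with human TDP1 were seeded at 400 cells/well in medium containing 20 nM camptothecin, exposed to pin-transferred compounds, and grown at 37 °C for at least 48 hr. Viability was read as ATP luminescence.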
DT40 TDP1 no CPT: qHTS for Inhibitors of human tyrosyl-DNA phosphodiesterase 1 (TDP1): qHTS in cells in absence of CPT; 420,000 tested, 15% active; Potency, µM (doses to about 46.2 µM), without a hit: at the top dose activity change, negative = growth inhibition, actives largely listed as inhibitors; DT40 Tdp1-/- hTDP1 cells, no CPT, ATP luminescence, 48 h; further: potency means the concentration at half of the fitted maximal effect; on the % scale 0 is the no-effect control and ±100 the full control effect; nearly all actives have a fitted effect of over 55% in size
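Chicken DT40 Tdp1-/- cells complemented with human TDP1, screened without camptothecin (DMSO vehicle only), 400 cells/well. Compounds pin-transferred, cells incubated at 37 °C for at least 48 hr. Growth read as ATP-dependent luminescence (CellTiter-Glo, 30 min at RT).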
Active calls of the source: *; i = inactive; u = inconclusive; x = no result shown; [ ] = dose if it differs, or a comment. Rows were chosen to be rich in hits. Some 21% of all compounds tested hit in one or more screens of this group. Unless noted, the call rests on the fitted dose curve; in most records, active means well fitted inhibition curve with a large enough effect; inconclusive means small, poorly fitted or top-dose-only effect; inactive means flat fitted curve, though single readings scatter.

SMILES	D3 antag	DRD3 agonist	ClpP mod	IL1B secr inh	TDP1 cell CPT	DT40 TDP1 no CPT
COc1cc2[nH]c(=O)n(CCCCCC(=O)N3CCN(c4ccc(Cl)cc4)CC3)c(=O)c2cc1OC	x	-11	-22%	x	u	7.3µM*
Cc1cc(C)n(Cc2ccc(F)cc2)c(=O)c1C#N	1	-3	-12%	-5	-1%	9%
CN(C)c1ccc(CNC(=O)C2Cc3c(-c4cccc(C(N)=O)c4)ccnc3O2)cc1 (configuration not stated)	-16	0	-3%	-13	u	23µM*
COc1ccc(CCNC(=O)c2cc3cc(Cl)ccc3nc2N)cc1OC	-7	51*	u	9	13µM*	8.2µM*
O=C(NC1CCCCCC1)C(Cc1ccccc1)n1cccc1 (configuration not stated)	8	0	x	-62*	u	u
O=C(c1ccccc1)c1ccsc1C(=O)c1ccccc1	10	2	-5%	0	-14%	u
CCOc1cc(/C=C/c2nc3cc(C)c(C)cc3s2)ccc1OCC(=O)N1CCOCC1	0	-5	u	10	u	u
Cc1ccc(Cl)cc1N1CCN(S(=O)(=O)c2ccc(-c3cnc(C4CC4)o3)cc2)CC1	x	-10	4%	x	u	13µM*
COc1cccc(C(c2nnnn2C2CCCCC2)N2CCN(C/C=C/c3ccccc3)CC2)c1OC (configuration not stated)	-118*	-17	-7%	x	16µM*	13µM*
Cc1ccc(NC(=O)COc2cccnc2[N+](=O)[O-])cc1S(=O)(=O)N1CCCCC1	3	4	1%	-6	13µM*	21µM*
CCC1CN(CC(=O)NCc2ccc3c(c2)OCO3)Cc2ccc(Cl)cc2O1 (configuration not stated)	x	x	x	x	3%[9.04 µM]	-36%
Cc1ccc(NC(=S)N(CCCN2CCN(C)CC2)Cc2cccs2)cc1	-2	-4	-1%	-19	-1%	-1%
OC(c1ccccc1)(c1nc(/C=C/c2ccc(C(F)(F)F)cc2)cs1)C(F)(F)F (configuration not stated)	-7	-10	u	-2	u	23µM*
Cc1ccc(S(=O)(=O)c2nc(S(=O)(=O)c3ccc(C)cc3)c(NCCCOC(C)C)s2)cc1	x	-5	-11%	x	u	16µM*
NC(=O)C1CCN(C(=O)NC(=O)c2ccccc2)CC1	2	2	-1%	12	5%	27%
Cc1cc(C)nc(Nc2nc(C(N)Cc3ccc(C(F)(F)F)cc3)cs2)n1 (configuration not stated)	9	-6	0%	-81*	6.5µM*	6.5µM*
Cc1nnsc1S(=O)c1ccc(F)cc1 (configuration not stated)	-11	-1	1%	-50*	-8%	15%
CCCn1c(-c2ccc(OC)cc2)nc2ccccc21	26	19	u	-18	2.6µM*	3.7µM*
CCCCS(=O)(=O)N1CCC(C(=O)NCC2CCCO2)CC1 (configuration not stated)	-5	-9	x	-8	1%	5%
CC(=O)c1ccccc1NC(=O)COC(=O)CCC1CCCC1	17	1	1%	31	-2%	-4%
COc1ccc(CCNC(=O)c2ccc3c(c2)N(Cc2ccc(F)cc2)C(=O)c2ccccc2S3(=O)=O)cc1OC	x	-18	2%	x	u	12µM*
CNC(=O)COC(=O)COc1ccc2c(C)cc(=O)oc2c1	0	7	x	-7	-15%	-9%
Cc1cc(C(=O)COC(=O)c2ccc(NC(=O)CC#N)cc2)c(C)n1C1CC1	13	7	x	-12	21µM*	21µM*
Cc1ccc2sc(N3CCN(C(=O)CCS(=O)(=O)c4ccc(Cl)cc4)CC3)nc2c1C	x	4	-8%	x	4.1µM*	2.3µM*
CCOc1ccc(C(=O)c2oc3ccccc3c2NC(=O)c2cc(-c3ccc(C)cc3)on2)cc1	x	-1	1%	x	-14%	-1%
SMILES	D3 antag	DRD3 agonist	ClpP mod	IL1B secr inh	TDP1 cell CPT	DT40 TDP1 no CPT
N#Cc1c(N)oc(-c2ccccc2)c1-c1ccccc1	0	0	-7%	-4	-6%	-13%
COc1ccc2c(c1)c1c(c(=O)n(CCc3ccccc3)c(=O)n1Cc1ccc(Cl)cc1)n2C	x	6	u	x	1%	-9%
COCCc1ccc(OC2(C)CCN(Cc3cccc(OC)c3OC)C2)cc1 (configuration not stated)	17	-10	2%	12	u	-11%
CCCCN(CCCC)CCNC(=O)CSCc1ccc(C)cc1	-17	-10	x	-9	26µM*	21µM*
COc1ccc(-c2cc(C(=O)N3CCN(c4ccccc4O)CC3)c3ccccc3n2)cc1OC	26	12	-11%	u	u	18µM*
COc1ccc(CN2CCN(C3CCOCC3)CC2CCO)c(C)c1C (configuration not stated)	-23	-14	1%	7	-7%	-3%
CCOC(=O)C1=NN(c2ccc(C)cc2)C2(S1)SC(C(C)=O)=C(C)N2c1ccccc1 (configuration not stated)	-13	-9	-1%	8	u	21µM*
Cc1ccccc1C(=O)N1CCC(c2nc3ccccc3s2)CC1	x	2	0%	x	u	u
CCCn1c(=O)[nH]c2nc(-c3ccc(S(=O)(=O)O)cc3)[nH]c2c1=O	x	x	x	x	-20%	-11%
Cc1cc(/C=C(\C#N)C(=O)Nc2ccc(F)cc2)c(C)n1-c1ccc(N2CCOCC2)c([N+](=O)[O-])c1	-5	-1	-1%	-13	8.2µM*	12µM*
Cn1c(=O)c2cc(NC(=O)Nc3cccnc3)ccc2n1-c1ccc(C(C)(C)C)cc1	25	10	4%	-17	u	u
CCOc1ccc(NC(=O)N2CCN(C(=O)c3nsc4ccccc34)CC2)cc1	x	2	0%	x	u	u
COc1ccc(NC(=O)CSc2ccc(-c3sc(C)nc3C)nn2)cc1	19	1	-1%	i	-24%	u
